ATXN viability = reduces viability in counter-screen for ATXN expression inhibitors. S2 cells (HEK-293 line with an ATXN2-luciferase reporter) viability, CellTiter-Fluor protease fluorescence, 24 h. Potency, µM (titrated, usually from 56.7 µM), most hits filed as cytotoxic. 400,000 compounds, 0.49% hits; note: nearly all actives have a fitted effect of over 40% in size
TGFb inhibitor = blocks TGF-b signaling | Potency, µM (series often up to 46.1 µM), usual class: inhibitors | 410,000 compounds, 1.2% hits | HepG2 CAGA-GFP TGF-b/SMAD3 reporter, GFP fluorescence, 18 h; TGF-beta stimulated, 500 pg/mL final; note: nearly all actives have a fitted effect of over 65% in size
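Inhibition of TGF-beta-driven CAGA-GFP reporter expression in HEPG2 cells is measured by cellular GFP fluorescence after 18 h stimulation with 500 pg/mL recombinant TGF-beta in 1% FBS medium at 37 degrees C.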
ATXN2 expr inh = reduces ATXN2 reporter expression in HEK-293 cells; Potency, µM (doses to about 57 µM), usual class: inhibitors; HEK-293 ATXN2-luciferase reporter, luminescence, 24 h; 360,000 compounds, 0.72% hits; AID 1745845; note: nearly all actives have a fitted effect of over 55% in size
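ATXN2-luciferase reporter cells (luciferase flanked by upstream and downstream ATXN2 gene portions) were treated 24 h at 37 °C with compounds at up to 57 uM. SteadyGlo luminescence gave expression; GF-AFC fluorescence gave viability.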
D3 ag = D3 dopamine receptor (human) agonism; P35462; D3R DiscoveRx beta-arrestin cells, luminescence, 90 min; max activation, %; 410,000 compounds, 0.58% hits; AID 652048; in the data active = max activation above about 30%
Target sequence (P35462 whole entry, looked up): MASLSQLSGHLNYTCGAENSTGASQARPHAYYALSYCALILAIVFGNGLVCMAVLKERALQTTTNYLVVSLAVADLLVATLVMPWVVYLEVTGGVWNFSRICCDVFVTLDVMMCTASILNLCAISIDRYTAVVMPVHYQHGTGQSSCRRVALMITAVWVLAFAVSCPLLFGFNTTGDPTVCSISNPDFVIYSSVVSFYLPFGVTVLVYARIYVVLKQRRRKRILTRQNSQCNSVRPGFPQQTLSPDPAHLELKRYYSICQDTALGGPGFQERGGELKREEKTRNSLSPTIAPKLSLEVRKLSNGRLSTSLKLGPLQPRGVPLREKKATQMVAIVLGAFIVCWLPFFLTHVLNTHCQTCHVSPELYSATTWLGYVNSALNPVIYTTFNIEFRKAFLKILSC
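Agonist mode: compounds and dopamine controls were applied to plated cells for 90 min at 37 degrees C after an overnight attachment at 1500 cells/well. Luminescent read-out followed 30 - 60 minutes at room temperature with DiscoveRx detection reagent.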
HepG2 tox-1 = counter-screen for TGF-b inhibitors: cytotoxicity in HepG2 cells | 410,000 compounds, 0.76% hits | Potency, µM (doses to about 46.1 µM), actives largely listed as cytotoxic | HepG2 CAGA-GFP viability, ATP luminescence, 18 h
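HepG2 CAGA-GFP cells (1000/well, DMEM with 1% FBS) received compound, then TGF-beta at 500 pg/mL final, and were incubated 18 hours at 37 degrees C. Viability was read by CellTiter-Glo luminescence. Media-only wells were set as complete cell-killing and DMSO as no toxicity.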
D3 antag = antagonists of human D3 dopamine receptor; P35462; D3R cells, DiscoveRx beta-arrestin luminescence, antagonist mode; hits give low values; max response, negative = inhibition, %; 360,000 compounds, 2.5% hits; AID 652054; in the data active = max response below about -50%; inconclusive = no clear call, values can overlap the other calls
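Cells plated overnight at 1500 cells/well, then exposed to library compounds with dopamine controls for 90 minutes at 37 degrees C. DiscoveRx reagent added for 30–60 minutes at room temperature; luminescence read, quantitative HTS format.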
TGFb confirm = TGF-b pathway inhibition, cherry-pick retest; shares compounds with TGFb inhibitor; HepG2 CAGA-GFP TGF-b reporter, GFP fluorescence, 18 h; cells stimulated with TGF-beta, 500 pg/mL; Potency, µM (doses to about 46.1 µM), actives largely listed as inhibitors; 1,600 compounds, 63% hits; note: nearly all actives have a fitted effect of over 65% in size
HepG2 tox-2 = toxic to HepG2 cells in TGF-b counterscreen. 1,600 compounds, 27% hits. shares compounds with TGFb inhibitor. Potency, µM (doses to about 46.1 µM), actives largely listed as inhibitors. HepG2 CAGA-GFP viability, ATP luminescence, 18 h; cells stimulated with TGF-beta, 500 pg/mL; note: nearly all actives have a fitted effect of over 70% in size
CCL64 TGFb inh = orthogonal confirmation of TGF-b inhibitors in CCL64 cells | 1,600 compounds, 41% hits | CCL64 CAGA-GFP reporter, TGF-b stimulated, GFP fluorescence, 18 h | Potency, µM (doses to about 46.1 µM), usual class: inhibitors | shares compounds with TGFb inhibitor | AID 720536; note: nearly all actives have a fitted effect of over 65% in size
COP TGFb inh = blocks TGF-b signaling in HepG2 COP reporter; shares compounds with TGFb inhibitor; HepG2 COP-GFP TGF-b reporter, GFP fluorescence, 18 h; cells stimulated by added recombinant TGF-beta; Potency, µM (series often up to 46.1 µM), hits mostly inhibitors; 1,600 compounds, 3% hits; AID 720537; note: nearly all actives have a fitted effect of over 70% in size
Hits are given with their value; - = inactive; ? = inconclusive; . = no result shown. Hits are enriched below; roughly 4.7% of the tested compounds scored in any of these assays. Unless noted, calls come from the whole dose curve; as a rule, active = well fitted curve in the direction sought with a large enough effect; inconclusive = small, poorly fitted or top-dose-only effect, or another doubt; inactive = no such curve, though single readings can be large; an effect the other way counts as inactive or inconclusive.

SMILES | ATXN viability | TGFb inhibitor | ATXN2 expr inh | D3 ag | HepG2 tox-1 | D3 antag | TGFb confirm | HepG2 tox-2 | CCL64 TGFb inh | COP TGFb inh
Cc1cc(/C=N/NC(N)=S)c(C)n1-c1ccc(Br)cc1 | ? | 13µM | - | - | - | -67 | 10µM | ? | ? | -
CC(NC(=O)c1ccccc1NC(=O)c1nsc2ccccc12)c1ccccc1 (centres undefined) | - | - | - | - | - | . | . | . | . | .
c1ccc(C(O[C@H]2CCCN(CCc3ccc4c(c3)OCO4)C2)c2ccccc2)cc1 | ? | . | ? | - | . | . | . | . | . | .
COc1cc2cc(CNc3ccc(C)cc3)c(=O)n(CC(=O)Nc3ccc(C(C)C)cc3)c2cc1OC | - | - | - | - | - | . | . | . | . | .
CC(=O)O[C@@H](C[C@@H](C)C1=C2C[C@H](O)C3[C@@]4(C)CCC(=O)C(C)(C)C4CC[C@]3(C)[C@@]2(C)CC1)[C@H]1OC1(C)C (some centres undefined) | 35µM | 11µM | ? | 50 | - | - | 13µM | ? | ? | -
Cc1ccnc(NS(=O)(=O)c2ccc(NC(=O)c3ccc(N4C(=O)CCC4=O)cc3)cc2)n1 | - | - | - | - | - | - | . | . | . | .
CSc1ccc2cc(CNCc3ccccc3F)c(N3CCCC(CO)C3)nc2c1 (centres undefined) | - | . | . | . | . | . | . | . | . | .
Cc1cc(/C=N/NC(N)=S)c(C)n1-c1cccc(Cl)c1 | ? | 11µM | - | - | - | - | 15µM | - | 16µM | -
COc1cc(CN2CCOc3ccc(C(O)c4cccnc4)cc3C2)cc(OC)c1 (centres undefined) | - | . | . | . | . | . | . | . | . | .
O=C1C(Nc2ccccc2)=C/C(=N/S(=O)(=O)c2cccs2)c2ccccc21 | . | 4µM | 7.9µM | - | 3.5µM | -85 | 2.6µM | 2.6µM | 3.3µM | ?
NC(Cc1ccc(F)cc1)c1csc(Nc2ccc(C(F)(F)F)cn2)n1 (centres undefined) | . | 10µM | ? | - | - | - | ? | ? | ? | -
COc1ccc(C(=O)/C=C/C(=O)N(Cc2ccc(F)cc2)C(C(=O)NC2CCCCC2)c2ccncc2)c(O)c1 (centres undefined) | ? | 10µM | - | - | - | - | ? | - | 13µM | -
Cc1ccc2nc(-c3ccc(Cl)cc3)cc(C(=O)OCC(=O)c3ccccc3)c2c1 | ? | - | - | - | - | . | . | . | . | .
Cc1ccccc1NC1=NCC(c2ccc([N+](=O)[O-])cc2)S1 (centres undefined) | ? | 4.5µM | - | - | - | - | 13µM | ? | 8.2µM | -
CC1(C(=O)NCc2ccc3c(c2)OCO3)CCN1Cc1csc2ccccc12 (centres undefined) | - | 11.2µM | ? | - | - | - | 16.4µM | 23.1µM | 3.66µM | -
O=C(CCN1CCN(c2ccc(Cl)cc2)CC1)Nc1ccccc1F | - | - | - | - | - | - | . | . | . | .
Cc1ccc(C(=O)Nc2cccc3[nH]c(C(F)(F)F)nc23)cc1 | - | 11µM | - | - | - | - | 15µM | ? | ? | -
COc1cccc(C2C3=C(N=c4s/c(=C\c5cccc(O)c5)c(=O)n42)c2ccccc2CC3)c1OC (centres undefined) | - | 18µM | - | - | - | - | 5.8µM | ? | 2.9µM | -
O=C(Nc1ccc(F)cc1)Nc1csc2ccccc12 | - | 14.1µM | - | - | - | - | ? | ? | ? | -
Cc1cccc(OCC(=O)Nc2c(C)ccc3nsnc23)c1C | - | ? | - | - | - | . | . | . | . | .
Cc1nnc(N/N=C/c2ccc(-c3ccccc3F)o2)n1N | - | ? | - | - | - | - | . | . | . | .
NC(Cc1ccc(C(F)(F)F)cc1)c1csc(Nc2cnccn2)n1 (centres undefined) | ? | 7.08µM | ? | - | - | - | ? | ? | ? | -
CO[C@H]1C[C@@H]2CC[C@@H](C)[C@@](O)(O2)C(=O)C(=O)N2CCCC[C@H]2C(=O)O[C@H]([C@H](C)C[C@@H]2CC[C@@H](O)[C@H](OC)C2)CC(=O)[C@H](C)C=C(C)[C@@H](O)[C@@H](OC)C(=O)[C@H](C)C[C@H](C)/C=C/C=CC=C1C | . | . | . | - | . | . | . | . | . | .
COc1ccc(Cl)cc1NC(=O)CN1c2ccccc2CC1C (centres undefined) | - | ? | - | - | - | - | ? | - | ? | -
CCN(CC)c1ccc(/C=C/c2ccc3ccc(OC)cc3[n+]2CC)cc1 | . | 6.31µM | . | - | - | - | 2.91µM | ? | 2.59µM | -
SMILES | ATXN viability | TGFb inhibitor | ATXN2 expr inh | D3 ag | HepG2 tox-1 | D3 antag | TGFb confirm | HepG2 tox-2 | CCL64 TGFb inh | COP TGFb inh
CC(C)(O)C#Cc1ccc(CN2CCc3nnc(CNC(=O)c4cccc(F)c4)n3CC2)cc1 | - | . | . | . | . | . | . | . | . | .
CC1=Nc2cc(C(=O)NCc3ccccc3Cl)ccc2Sc2c(C)ccc(C)c21 | ? | ? | - | - | - | . | . | . | . | .
COc1ccc(-c2cc(-c3ccccc3O)[nH]n2)cc1 | - | 10µM | - | - | - | - | ? | ? | ? | -
C=CC[C@H](CC(=O)N(CCO)Cc1ccccc1)C(=O)N[C@H](COC(=O)[C@@H](CC=C)Cc1ccc(F)cc1)Cc1c[nH]c2ccccc12 | ? | 12.6µM | ? | - | - | - | 16.4µM | - | ? | -
O=C(NCCc1c[nH]c2ccccc12)OCCCCOC(=O)NCCc1c[nH]c2ccccc12 | 17.8µM | 10µM | ? | 60.3 | - | - | ? | 16.4µM | 18.4µM | -
O=C(c1ccco1)N1CCN(Cc2ccc(Cl)cc2)CC1 | - | ? | - | - | - | - | . | . | . | .
Cc1cccc(NC(=S)NNc2cccc(Cl)c2)c1 | - | ? | - | - | - | - | . | . | . | .
C=CCC[C@@H](Cc1ccc(F)cc1)C(=O)OC[C@@H](NC(=O)[C@H](CC=C)CC(=O)N(CCO)Cc1ccccc1)c1ccccc1 | ? | ? | ? | - | - | - | . | . | . | .
COc1ccc([C@H]2CC(=O)C=C(c3ccc(Oc4ccccc4)cc3)C2)cc1OC | - | 7.9µM | - | - | - | - | 9.2µM | - | ? | -
Cn1nnnc1SC(C(=O)Nc1cccc(C(F)(F)F)c1)c1ccccc1 (centres undefined) | - | 11µM | - | - | - | - | ? | - | ? | -
Fc1ccc(CN2CCN(C(=S)NCCc3ccccc3)CC2)c(Cl)c1 | - | 7.9µM | - | - | - | - | ? | - | ? | -

From PubChem
